Assay results reported in the supplement of paper PMC4466140.

B1: unnamed (peptide)
chain: STKKPRPPVKSKPKH

target: ScBbc1; assay: SPOT peptide array binding signal intensity (averaged, normalized) (arbitrary units (background-subtracted, floor 0; scale differs between SH3 domains)); higher = stronger binding of the SH3 domain to the peptide
Outline: (§1)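 Cellulose membranes carried synthetic 15-mer peptides with cysteines swapped for serines. These were incubated overnight at 4°C with 10 μg/ml of GST-fused SH3 domains from four yeast species in TBS-based blocking buffer. Binding signal, detected with anti-GST antibody and quantified in Genespotter, is the normalized, background-subtracted spot intensity averaged over replicates, in arbitrary units specific to each domain.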

Question: How did the “SPOT peptide array binding signal intensity” value turn out when B1 was run?
Answer: Its value is 5.5.

target: ScBem1-D1; assay: as above
Outline: as §1

Question: B1 was tested. Which “SPOT peptide array binding signal intensity” value did it give?
Answer: The value was 14.

target: ScBzz1-D1; assay: as above
Outline: as §1

Question: How did the “SPOT peptide array binding signal intensity” value turn out when B1 was run?
Answer: Its value is 4.5.

target: ScBzz1-D2; assay: as above
Outline: as §1

Question: B1 was tested. Which “SPOT peptide array binding signal intensity” value did it give?
Answer: Its value is 13.

target: ScCyk3; assay: as above
Outline: as §1

Question: B1 was tested. Which “SPOT peptide array binding signal intensity” value did it give?
Answer: The value was ≤ 0.

target: ScFus1; assay: as above
Outline: as §1

Question: With B1 as the binder, how does the “SPOT peptide array binding signal intensity” value read?
Answer: The value was ≤ 0.

target: ScHof1; assay: as above
Outline: as §1

Question: For B1, which “SPOT peptide array binding signal intensity” value is on record?
Answer: The value was ≤ 0.

target: ScHse1; assay: as above
Outline: as §1

Question: For B1, which “SPOT peptide array binding signal intensity” value is on record?
Answer: Its value is 110.

target: ScLsb1; assay: as above
Outline: as §1

Question: How did the “SPOT peptide array binding signal intensity” value turn out when B1 was run?
Answer: Its value is 0.5.

target: ScLsb2; assay: as above
Outline: as §1

Question: B1 was tested. Which “SPOT peptide array binding signal intensity” value did it give?
Answer: Its value is 3.

target: ScLsb3; assay: as above
Outline: as §1

Question: B1 was tested. Which “SPOT peptide array binding signal intensity” value did it give?
Answer: Its value is 153.

target: ScLsb4; assay: as above
Outline: as §1

Question: For B1, which “SPOT peptide array binding signal intensity” value is on record?
Answer: Its value is 1.

target: ScMyo3; assay: as above
Outline: as §1

Question: Which “SPOT peptide array binding signal intensity” value does the source give for B1 here?
Answer: The value was 5.5.

target: ScMyo5; assay: as above
Outline: as §1

Question: For B1, which “SPOT peptide array binding signal intensity” value is on record?
Answer: Its value is ≤ 0.

target: ScNbp2; assay: as above
Outline: as §1

Question: For B1, which “SPOT peptide array binding signal intensity” value is on record?
Answer: The value was 22.

target: ScPex13; assay: as above
Outline: as §1

Question: Which “SPOT peptide array binding signal intensity” value does the source give for B1 here?
Answer: Its value is ≤ 0.

target: ScRvs167; assay: as above
Outline: as §1

Question: Which “SPOT peptide array binding signal intensity” value does the source give for B1 here?
Answer: The value was ≤ 0.

target: ScSho1; assay: as above
Outline: as §1

Question: For B1, which “SPOT peptide array binding signal intensity” value is on record?
Answer: The value was 269.

target: ScSla1-D1-D2; assay: as above
Outline: as §1

Question: Which “SPOT peptide array binding signal intensity” value does the source give for B1 here?
Answer: The value was 34.5.

target: ScSla1-D3; assay: as above
Outline: as §1

Question: Which “SPOT peptide array binding signal intensity” value does the source give for B1 here?
Answer: The value was 16.8.

target: SpAbp1-D1; assay: as above
Outline: as §1

Question: Which “SPOT peptide array binding signal intensity” value does the source give for B1 here?
Answer: Its value is 193.

target: SpBbc1; assay: as above
Outline: as §1

Question: B1 was tested. Which “SPOT peptide array binding signal intensity” value did it give?
Answer: The value was 8.

target: SpBzz1-D1; assay: as above
Outline: as §1

Question: How did the “SPOT peptide array binding signal intensity” value turn out when B1 was run?
Answer: The value was 47.

target: SpBzz1-D2; assay: as above
Outline: as §1

Question: For B1, which “SPOT peptide array binding signal intensity” value is on record?
Answer: The value was 2.

target: SpCyk3; assay: as above
Outline: as §1

Question: With B1 as the binder, how does the “SPOT peptide array binding signal intensity” value read?
Answer: Its value is ≤ 0.

target: SpHof1; assay: as above
Outline: as §1

Question: With B1 as the binder, how does the “SPOT peptide array binding signal intensity” value read?
Answer: Its value is 11.8.

target: SpHof1-2; assay: as above
Outline: as §1

Question: With B1 as the binder, how does the “SPOT peptide array binding signal intensity” value read?
Answer: Its value is 3.5.

target: SpHof1-3; assay: as above
Outline: as §1

Question: B1 was tested. Which “SPOT peptide array binding signal intensity” value did it give?
Answer: Its value is 274.

target: SpHse1; assay: as above
Outline: as §1

Question: How did the “SPOT peptide array binding signal intensity” value turn out when B1 was run?
Answer: The value was 44.5.

target: SpLsb1; assay: as above
Outline: as §1

Question: How did the “SPOT peptide array binding signal intensity” value turn out when B1 was run?
Answer: The value was 383.

target: SpLsb4; assay: as above
Outline: as §1

Question: With B1 as the binder, how does the “SPOT peptide array binding signal intensity” value read?
Answer: The value was 30.

target: SpMyo1; assay: as above
Outline: as §1

Question: Which “SPOT peptide array binding signal intensity” value does the source give for B1 here?
Answer: The value was ≤ 0.

target: SpNbp2; assay: as above
Outline: as §1

Question: With B1 as the binder, how does the “SPOT peptide array binding signal intensity” value read?
Answer: The value was ≤ 0.

target: SpPex13; assay: as above
Outline: as §1

Question: For B1, which “SPOT peptide array binding signal intensity” value is on record?
Answer: The value was ≤ 0.

target: SpRvs167; assay: as above
Outline: as §1

Question: For B1, which “SPOT peptide array binding signal intensity” value is on record?
Answer: The value was ≤ 0.

target: SpSla1-D1-D2; assay: as above
Outline: as §1

Question: How did the “SPOT peptide array binding signal intensity” value turn out when B1 was run?
Answer: Its value is 8.

target: SpSla1-D3; assay: as above
Outline: as §1

Question: With B1 as the binder, how does the “SPOT peptide array binding signal intensity” value read?
Answer: The value was ≤ 0.
